Compound activity from PubChem.
The full list was thinned out, with hits kept by preference.
PD-1 reversal = reversal of PD-1 mediated T-cell inhibition | primary human CD4 T cells, PD-L1 beads, CellTiter-Glo 96 h | 29,000 tested, under 10 active | activation, % (test concentration not listed); call rule not given here
YB-1 expr inh = YB-1 expression inhibition. U2OS, qRT-PCR YB-1 vs CDIP delta delta Cp, 16 h; hits give high values; zero = DMSO, each unit about twofold. 0.37% of 30,000 active. delta delta Cp (YB-1 minus CDIP) (no concentration beside the values);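 active = delta delta Cp rounded down to an integer at or above 3, about 3 SD of DMSO wells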;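 also: higher means less YB-1 transcript or more CDIP transcript relative to DMSO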
NOMO-1 viab = STK33 inhibitor candidate reducing NOMO-1 cell viability; inhibition, % (test concentration not listed); 7.5% of 37,000 active; NOMO-1 AML viability, CellTiter-Glo luminescence, 72 h; in the data active = inhibition above about 80%; inconclusive = no clear call, values can overlap the other calls
ROS inducer = raises reactive oxygen species in U2OS cancer cells; U2OS ROS induction, H2DCF-DA fluorescence; ROS induction (% of piperlongumine), % at 10 µM; 2% of 46,000 active; AID 624156; in the data active = ROS induction above about 79%, passing the limit was not always enough; inconclusive = no clear call, values can overlap the other calls
Each line names hits and unclear results; the compound was inactive in the other large screens.

O=C(CCc1ccc(O)cc1)CC(O)CCc1ccc(O)c(O)c1 (configuration not stated)	NOMO-1 viab 85
COc1ccc(NC(=O)CSc2nc3ccc([N+](=O)[O-])cc3[nH]2)cc1	none (no result: PD-1 reversal, YB-1 expr inh, ROS inducer)
Cc1ccc(S(=O)(=O)Nc2ccc3c(c2)CC(=O)N([C@@H](C)CO)C[C@H](C)[C@@H](CN(C)Cc2ccc(Cl)c(Cl)c2)O3)cc1	NOMO-1 viab 128
O=S(=O)(c1ccccc1)N1CCC(Cc2ccccc2)CC1	none (no result: PD-1 reversal, YB-1 expr inh, NOMO-1 viab)
O=C1O[C@@H](c2ccccc2)[C@@H](c2ccccc2)N2[C@@H](c3ccc(O)cc3)[C@]3(C(=O)Nc4ccccc43)[C@@H](C(=O)NC[C@H](O)c3ccccc3)[C@H]12	none (no result: PD-1 reversal, NOMO-1 viab)
CC(C)NC(=O)Nc1ccc2c(c1)CC(=O)N([C@H](C)CO)C[C@H](C)[C@H](CN(C)S(=O)(=O)c1ccc(Cl)cc1)O2	none (no result: PD-1 reversal)
CC1(C)CC(=O)C(C=NCc2ccc(F)cc2)=C(O)C1	none
C[C@@H]1CC[C@H](O)/C=C/C(=O)O[C@H](C)CC[C@H](O)/C=C/C(=O)O1	NOMO-1 viab 108
CC(=O)Nc1cc2c(ccc3ccccc32)oc1=O	none (no result: PD-1 reversal, YB-1 expr inh, NOMO-1 viab)
C[C@@H]1CN([C@H](C)CO)C(=O)c2cc(NS(=O)(=O)c3ccc(Cl)cc3)ccc2O[C@@H]1CN(C)Cc1ccc(C(=O)Nc2ccccc2N)cc1	NOMO-1 viab 109
O=C(Cn1ccc([N+](=O)[O-])n1)Nc1cc(F)ccc1F	none (no result: YB-1 expr inh)
COc1ccc(C(=O)Nc2ccccc2C2(C)CC2)cc1	none (no result: PD-1 reversal, YB-1 expr inh, NOMO-1 viab)
C[C@H](CO)N1C[C@H](C)[C@H](CN(C)Cc2ccccc2)Oc2ccc(NC(=O)Nc3ccc(C(F)(F)F)cc3)cc2CC1=O	NOMO-1 viab inconclusive
C[C@@H]1CCCCO[C@H](CN(C)C(=O)Nc2ccc(C(F)(F)F)cc2)[C@@H](C)CN([C@H](C)CO)C(=O)c2cc(NC(=O)NC3CCCCC3)ccc2O1	none
COC(=O)c1ccccc1S(=O)(=O)NC(=O)c1ccccc1	none (no result: PD-1 reversal, YB-1 expr inh, ROS inducer)
C[C@H]1CN([C@@H](C)CO)C(=O)Cc2cc(NC(=O)Nc3ccc(F)cc3)ccc2O[C@@H]1CN(C)S(=O)(=O)c1ccc(F)cc1	none
O=C(Nc1cc(C(=O)Nc2ccccc2O)cc(C(=O)Nc2ccccc2O)c1)c1ccccc1	ROS inducer 97.5 (no result: PD-1 reversal, YB-1 expr inh, NOMO-1 viab)
C[C@@H]1CN([C@@H](C)CO)C(=O)c2cccc(NC(=O)Nc3ccc4c(c3)OCO4)c2O[C@H]1CN(C)Cc1ccc(C(=O)Nc2ccccc2N)cc1	NOMO-1 viab 126.3
CC(C)CCNC(=O)c1cnn2c(C(F)(F)F)cc(-c3ccco3)nc12	ROS inducer 119.1 (no result: PD-1 reversal, YB-1 expr inh, NOMO-1 viab)
Cc1nc([N+](=O)[O-])c(Sc2nc3ccccc3[nH]2)n1Cc1ccccc1	NOMO-1 viab 101 (no result: YB-1 expr inh)
COC(=O)COc1cccc(NC(=O)c2cc(OC)cc(OC)c2)c1	NOMO-1 viab 109, ROS inducer 108 (no result: YB-1 expr inh)
O=C1CC(SC(=Nc2ccccc2)Nc2ccccc2)C(=O)N1CCc1ccccc1 (configuration not stated)	none (no result: PD-1 reversal, YB-1 expr inh, NOMO-1 viab)
CC(C)S(=O)(=O)c1csc(NC(=O)Nc2cc(C(F)(F)F)cc(C(F)(F)F)c2)c1Cl	NOMO-1 viab 112.7
C[C@@H]1CN([C@@H](C)CO)C(=O)Cc2cc(NC(=O)Nc3ccc(C(F)(F)F)cc3)ccc2O[C@@H]1CN(C)S(=O)(=O)c1ccc(F)cc1	NOMO-1 viab 99.7
COc1ccc(C2CC(C(F)(F)F)n3ncc(C(=O)Nc4sc5c(c4C#N)CCC(C)C5)c3N2)cc1OC (configuration not stated)	none (no result: YB-1 expr inh)
COc1ccc(C[C@H](N)C(=O)N[C@H]2[C@@H](O)[C@H](n3cnc4c(N(C)C)ncnc43)O[C@@H]2CO)cc1	NOMO-1 viab 120 (no result: PD-1 reversal)
CC(=O)O[C@@H]1[C@@H](O)[C@H](C)O[C@@H](Oc2c(-c3ccc(O)cc3)oc3cc(O[C@@H]4O[C@@H](C)[C@H](O)[C@@H](O)[C@H]4O)cc(O)c3c2=O)[C@@H]1O	none
Cc1ccc(S(=O)(=O)Nc2ccc3c(c2)CC(=O)N([C@@H](C)CO)C[C@H](C)[C@@H](CN(C)Cc2ccc(C(=O)Nc4ccccc4N)cc2)O3)cc1	none
Cc1cc2nc(SCc3ccccc3C#N)[nH]c2cc1C	ROS inducer 127 (no result: YB-1 expr inh)
Cc1ccc(S(=O)(=O)Nc2ccc3c(c2)CC(=O)N([C@H](C)CO)C[C@@H](C)[C@@H](CN(C)Cc2ccc(C(=O)Nc4ccccc4N)cc2)O3)cc1	NOMO-1 viab 107, ROS inducer inconclusive
C=C1CCC(O)/C(C)=C\CC(C(C)C)C(OC2OC(COC(C)=O)C(O)C(O)C2O)C1 (configuration not stated)	none
O=C(CCCCCCC(=O)Nc1ccccc1O)N/N=C/c1ccc(O)cc1	none (no result: PD-1 reversal, NOMO-1 viab)
C[C@H](CO)N1C[C@H](C)[C@H](CN(C)Cc2cccc(C(F)(F)F)c2)Oc2ncc(-c3ccccc3)cc2C1=O	none (no result: PD-1 reversal, NOMO-1 viab)
O=C(CC1(O)C(=O)Nc2ccc(I)cc21)c1ccccn1 (configuration not stated)	NOMO-1 viab 89.9 (no result: PD-1 reversal, YB-1 expr inh, ROS inducer)
C[C@H](CO)N1C[C@H](C)[C@H](CN(C)Cc2ccc(C(=O)Nc3ccccc3N)cc2)Oc2ccc(NS(=O)(=O)c3ccc(F)cc3)cc2CC1=O	NOMO-1 viab 140
COc1ccc(NC(=O)Nc2cccc3c2O[C@@H](CN(C)Cc2ccc(-c4ccccc4)cc2)[C@@H](C)CN([C@H](C)CO)C3=O)cc1	NOMO-1 viab 113.3
O=C(NO)c1ccc(C(=O)N/N=C/c2ccc(O)cc2)cc1	none (no result: PD-1 reversal, NOMO-1 viab)
COc1ccc2c(c1)OC/C(=C\c1ccc(OC)c(O)c1)C2=O	NOMO-1 viab 107 (no result: PD-1 reversal)
Cc1ccc(NC(=O)c2ccc3c(=O)n(Cc4ccco4)c(=S)[nH]c3c2)cc1Cl	NOMO-1 viab 120.6
COc1ccc(OCC(O)CNC(=O)c2ccccc2C(=O)O)cc1 (configuration not stated)	none (no result: PD-1 reversal, YB-1 expr inh, NOMO-1 viab)
NC(=O)c1cc2c(n(-c3ccccc3)c1=O)CCCC2=O	none (no result: PD-1 reversal, YB-1 expr inh, NOMO-1 viab)
Cc1noc(COc2ccccc2)c1C(=O)Sc1ccc(F)cc1F	NOMO-1 viab 123
CNC[C@@H]1Oc2ccc(NC(=O)CCN3CCOCC3)cc2CC(=O)N([C@@H](C)CO)C[C@@H]1C	none (no result: PD-1 reversal)
O=C1NN=C(c2ccccc2)/C1=C1\OC(c2ccccc2)=CS1	NOMO-1 viab 139, ROS inducer 138
C[C@H]1CN([C@@H](C)CO)C(=O)Cc2cc(NS(=O)(=O)c3cccs3)ccc2O[C@@H]1CN(C)Cc1ccc(-c2ccccc2)cc1	NOMO-1 viab 89 (no result: PD-1 reversal)
C[C@H](CO)N1C[C@H](C)[C@H](CN(C)Cc2ccc(C(=O)Nc3ccccc3N)cc2)Oc2ccc(NS(=O)(=O)c3ccc(Cl)cc3)cc2CC1=O	NOMO-1 viab 141
C[C@@H]1CN([C@H](C)CO)C(=O)c2cc(NS(=O)(=O)c3ccc(F)cc3)ccc2O[C@H]1CN(C)Cc1ccc(-c2ccccc2)cc1	NOMO-1 viab 97
Cc1cc(C(=O)Nc2cccc3c2O[C@@H](CN(C)Cc2ccc(-c4ccccc4)cc2)[C@H](C)CN([C@H](C)CO)C3=O)n(C)n1	ROS inducer 78 (no result: PD-1 reversal)
O=C(OC[C@H]1O[C@@H](Oc2ccc(O)cc2)[C@H](O)[C@@H](O)[C@@H]1O)c1ccc(O)cc1	none (no result: PD-1 reversal, NOMO-1 viab)
O=C(CSc1nc2c(c(C(F)(F)F)n1)CCCC2)Nc1ccccc1	none (no result: YB-1 expr inh)
C[C@@H]1CN([C@@H](C)CO)C(=O)c2cccc(N(C)C)c2O[C@@H]1CN(C)Cc1ccc2c(c1)OCO2	YB-1 expr inh 11.6
